# Where “and” joins values, the source holds several entries; their conditions need not be identical. Equal values may be shown once. Records with an inconclusive call do not appear. Calls of active or inactive are those of the source. Unless noted, the call rests on the fitted dose curve; in most records, active means well fitted curve in the direction sought with a large enough effect; inconclusive means small, poorly fitted or top-dose-only effect, or another doubt; inactive means no such curve, though single readings can be large; an effect the other way counts as inactive or inconclusive.
# Key:
# [1] = AP1 Signaling Pathway (AID 357; active means well fitted curve in either direction with a large enough effect, not every such curve was filed as active; further: on the % scale 0 is the no-effect control and ±100 the full control effect); conditions: ME-180 AP-1-bla reporter, EGF-induced, beta-lactamase ratio, 5 h; at 17.2 µM (top of the series)
# Outline: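 AP-1-bla ME-180 cells with beta-lactamase reporter under AP-1 response element, stimulated with EC50 EGF; compounds titrated, 5 hours at 37 degrees Celsius. CCF4 read at 460/530 nm ratio; positive and negative modulators judged by AC50.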
# [2] = target: Cytochrome P450 1A2 (Homo sapiens) (UniProt P05177); test: p450-cyp1a2 (AID 410; calls by dose curve; further: potency means the concentration at half of the fitted maximal effect); conditions: recombinant CYP1A2, luciferin-ME demethylation, luminescence; series mostly up to 57 µM
# Chain of Cytochrome P450 1A2 (Homo sapiens) (P05177 whole entry, looked up): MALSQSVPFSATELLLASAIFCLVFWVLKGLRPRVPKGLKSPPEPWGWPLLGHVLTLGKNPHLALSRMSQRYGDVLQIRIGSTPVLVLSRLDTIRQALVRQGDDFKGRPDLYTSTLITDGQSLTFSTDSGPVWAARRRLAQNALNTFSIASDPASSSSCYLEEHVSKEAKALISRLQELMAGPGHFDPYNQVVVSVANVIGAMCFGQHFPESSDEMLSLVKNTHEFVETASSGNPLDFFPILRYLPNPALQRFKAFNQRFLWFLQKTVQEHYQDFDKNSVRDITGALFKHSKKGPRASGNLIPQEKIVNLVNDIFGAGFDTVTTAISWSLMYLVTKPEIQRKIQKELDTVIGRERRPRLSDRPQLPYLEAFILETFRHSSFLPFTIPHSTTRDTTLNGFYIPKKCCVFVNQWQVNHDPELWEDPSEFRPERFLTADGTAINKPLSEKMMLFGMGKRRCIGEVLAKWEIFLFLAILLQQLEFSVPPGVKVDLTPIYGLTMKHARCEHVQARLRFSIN
# Outline: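 Inhibition was calculated relative to 57 uM furafylline (full inhibition). The reaction used human CYP1A2 at 20nM with Luciferin-ME at its Km, 100uM, driven by an NADPH-regenerating system for 60 min at room temperature.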
# [3] = NFAT Signaling Pathway (AID 444; active means well fitted curve in either direction with a large enough effect, not every such curve was filed as active;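 further: carbachol stimulus at about its EC50 of 1 µM final; on the % scale 0 is the no-effect control and ±100 the full control effect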); conditions: Jurkat NFAT-bla M1, carbachol, beta-lactamase ratio, 5 h; at 17.2 µM (top of the series)
# Outline: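 Jurkat cells with NFAT-driven β-lactamase reporter and co-expressed M1 receptor, stimulated with carbachol (final 1 uM, ~EC50), compound titration, 5 h at 37 °C. CCF4 loaded 1 h at RT; 460/530 nm ratio gave %activity and AC50.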
# [4] = Stat Signaling Pathway (AID 446; active means well fitted curve in either direction with a large enough effect, not every such curve was filed as active;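 further: ME-180 cervical cancer cells given 40 pM IL-6 alongside compound; SIE-controlled beta-lactamase reporter measured as 460/530 nm FRET emission ratio; on the % scale 0 is the no-effect control and ±100 the full control effect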); conditions: ME-180 SIE beta-lactamase reporter, IL-6 stimulated, 5 h; at 17.2 µM (top of the series)
# Outline: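 Screening format detects activators and inhibitors alike: ME-180 SIE-bla cells stimulated at 40 pM IL-6 for 5 hrs with compound, then dual-emission beta-lactamase read at 405 nm excitation.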
# [5] = target: Glucocorticoid receptor (Homo sapiens) (UniProt P04150); test: GR-GFP Redistribution (AID 450;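 active means compounds whose dose series gives a full or clear partial fitted curve of increased nuclear translocation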; further: potency means the concentration at half of the fitted maximal effect); conditions: U2OS GR-GFP nuclear translocation, laser cytometry, 2 h
# Chain of Glucocorticoid receptor (Homo sapiens) (P04150 whole entry, looked up, the tested form may be a part): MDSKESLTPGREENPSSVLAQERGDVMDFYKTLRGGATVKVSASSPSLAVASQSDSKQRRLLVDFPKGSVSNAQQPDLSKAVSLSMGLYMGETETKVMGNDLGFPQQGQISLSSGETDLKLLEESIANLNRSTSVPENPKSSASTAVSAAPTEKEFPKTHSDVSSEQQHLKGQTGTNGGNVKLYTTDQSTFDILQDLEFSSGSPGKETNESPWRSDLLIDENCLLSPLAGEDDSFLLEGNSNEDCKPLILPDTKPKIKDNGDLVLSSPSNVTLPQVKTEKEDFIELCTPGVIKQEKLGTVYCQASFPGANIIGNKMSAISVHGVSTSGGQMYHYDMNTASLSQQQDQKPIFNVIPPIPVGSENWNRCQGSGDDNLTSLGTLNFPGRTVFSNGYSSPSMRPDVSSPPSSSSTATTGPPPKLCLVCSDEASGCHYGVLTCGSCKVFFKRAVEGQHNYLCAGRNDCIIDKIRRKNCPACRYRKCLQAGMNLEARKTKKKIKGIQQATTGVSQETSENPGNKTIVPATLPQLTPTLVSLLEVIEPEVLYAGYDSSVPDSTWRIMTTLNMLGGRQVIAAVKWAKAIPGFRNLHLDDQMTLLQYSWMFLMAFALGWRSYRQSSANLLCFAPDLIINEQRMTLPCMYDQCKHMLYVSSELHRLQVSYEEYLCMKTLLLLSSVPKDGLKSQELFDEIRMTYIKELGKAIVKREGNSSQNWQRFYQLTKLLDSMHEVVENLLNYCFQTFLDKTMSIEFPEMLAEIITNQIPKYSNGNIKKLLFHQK
# [6] = target: Glucocorticoid receptor (Homo sapiens) (UniProt P04150); test: GR-EFC Redistribution (AID 451; calls by dose curve; further: potency means the concentration at half of the fitted maximal effect); conditions: CHO-K1 GR-EFC translocation, beta-gal luminescence, 2 h
# Outline: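 CHO-K1 cells expressing nuclear EA and GR-ED fragments of b-gal; compounds titrated up to 46 uM final, 2 h at 37 C. GR nuclear translocation read as complemented b-gal luminescence after 1 h RT detection.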
# [7] = target: Mitogen-activated protein kinase 10 (Mus musculus) (UniProt Q61831); test: JNK3 AlphaScreen Assay (AID 530; active means well fitted curve in either direction with a large enough effect, not every such curve was filed as active;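 further: kinase came from lysate of stimulated human HepG2 cells; signal reports phosphorylation of biotinylated GST-cJun 1-79 at Ser73 with 10 µM ATP; on the % scale 0 is the no-effect control and ±100 the full control effect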); conditions: JNK3 lysate, c-Jun phosphorylation; series mostly up to 57.1 µM
# Outline: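 qHTS format: compounds tested as titrations against IL-1beta/TNF-alpha-activated HepG2 lysate JNK3 with biotin-GST-cJun substrate and 10 uM ATP at room temperature. Loss of anti-phospho-cJun AlphaScreen signal indicates inhibition.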
# [8] = target: 3',5'-cyclic-AMP phosphodiesterase 4B (Homo sapiens) (UniProt Q07343); test: qHTS Assay for Inhibitors of PDE-IV (AID 607; active means well fitted activation curve with a large enough effect in the main read-out, with a control signal flat, not every such curve was filed as active; further: % of control where 0% means no effect); conditions: HEK293 ACTOne CNG channel cells, membrane potential fluorescence; series mostly up to 22.9 µM
# Chain of 3',5'-cyclic-AMP phosphodiesterase 4B (Homo sapiens) (Q07343 whole entry, looked up): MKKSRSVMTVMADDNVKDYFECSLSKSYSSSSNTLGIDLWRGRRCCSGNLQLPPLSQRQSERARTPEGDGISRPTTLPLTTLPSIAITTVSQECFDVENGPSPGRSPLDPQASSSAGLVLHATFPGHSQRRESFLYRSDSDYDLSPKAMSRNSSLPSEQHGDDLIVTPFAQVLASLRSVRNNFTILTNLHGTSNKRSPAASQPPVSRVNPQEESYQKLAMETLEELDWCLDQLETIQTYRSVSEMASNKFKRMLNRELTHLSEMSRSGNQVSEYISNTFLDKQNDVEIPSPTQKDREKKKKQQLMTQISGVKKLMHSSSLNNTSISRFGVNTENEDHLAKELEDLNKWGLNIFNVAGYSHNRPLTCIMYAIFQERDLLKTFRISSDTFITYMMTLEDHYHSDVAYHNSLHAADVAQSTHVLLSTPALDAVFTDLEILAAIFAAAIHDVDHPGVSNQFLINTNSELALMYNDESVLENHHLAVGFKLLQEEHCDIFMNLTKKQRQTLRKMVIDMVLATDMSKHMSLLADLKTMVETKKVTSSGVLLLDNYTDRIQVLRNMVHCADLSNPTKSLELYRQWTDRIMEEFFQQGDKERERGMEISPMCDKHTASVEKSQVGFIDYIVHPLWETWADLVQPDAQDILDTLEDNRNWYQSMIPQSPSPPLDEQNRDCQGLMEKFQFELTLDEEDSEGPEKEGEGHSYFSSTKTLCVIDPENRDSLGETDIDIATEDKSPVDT
# Outline: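 The readout is membrane depolarisation from a cAMP-sensing CNG channel, detected with a potential dye at ex 535/em 590. Cells were HEK293-derived (endogenous PDE-IV) at 1000 cells/well, titrated up to 22.9 uM final.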
# [9] = target: Cytochrome P450 2C9 (Homo sapiens) (UniProt P11712); test: qHTS Assay for Inhibitors and Substrates of Cytochrome P450 2C9 (AID 883); conditions: recombinant CYP2C9, luciferin-H luminescence, 60 min; series mostly up to 57.1 µM; further: potency means the concentration at half of the fitted maximal effect; nearly all actives have a fitted effect of over 60% in size
# Chain of Cytochrome P450 2C9 (Homo sapiens) (P11712 whole entry, looked up): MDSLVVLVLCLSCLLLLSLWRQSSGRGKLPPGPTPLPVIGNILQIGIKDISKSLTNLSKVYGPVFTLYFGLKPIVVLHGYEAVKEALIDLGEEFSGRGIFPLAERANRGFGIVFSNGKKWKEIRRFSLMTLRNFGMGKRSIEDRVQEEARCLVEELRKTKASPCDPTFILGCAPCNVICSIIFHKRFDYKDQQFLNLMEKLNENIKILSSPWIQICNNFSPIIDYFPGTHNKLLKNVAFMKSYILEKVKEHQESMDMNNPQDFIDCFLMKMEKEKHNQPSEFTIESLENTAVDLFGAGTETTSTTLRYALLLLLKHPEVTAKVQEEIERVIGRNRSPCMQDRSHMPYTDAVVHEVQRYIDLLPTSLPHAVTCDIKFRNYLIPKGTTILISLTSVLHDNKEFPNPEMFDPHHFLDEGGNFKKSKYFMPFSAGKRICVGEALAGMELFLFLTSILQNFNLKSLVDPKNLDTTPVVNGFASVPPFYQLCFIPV
# Outline: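 Human CYP2C9 (10nM) with Luciferin-H at 100uM (its KM) in 25mM KPO4; compound preincubated 10 min at 37C, then NADPH regeneration for 60 min at 37C. Luciferin read by luminescence after detection reagent; normalized to 57uM sulphaphenazole as full inhibition.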
# [10] = target: Cytochrome P450 3A4 (Homo sapiens) (UniProt P08684); test: qHTS Assay for Inhibitors and Substrates of Cytochrome P450 3A4 (AID 884); conditions: recombinant CYP3A4, Luciferin-PPXE luminescence; series mostly up to 57.1 µM; further: potency means the concentration at half of the fitted maximal effect; nearly all actives have a fitted effect of over 50% in size
# Chain of Cytochrome P450 3A4 (Homo sapiens) (P08684 whole entry, looked up): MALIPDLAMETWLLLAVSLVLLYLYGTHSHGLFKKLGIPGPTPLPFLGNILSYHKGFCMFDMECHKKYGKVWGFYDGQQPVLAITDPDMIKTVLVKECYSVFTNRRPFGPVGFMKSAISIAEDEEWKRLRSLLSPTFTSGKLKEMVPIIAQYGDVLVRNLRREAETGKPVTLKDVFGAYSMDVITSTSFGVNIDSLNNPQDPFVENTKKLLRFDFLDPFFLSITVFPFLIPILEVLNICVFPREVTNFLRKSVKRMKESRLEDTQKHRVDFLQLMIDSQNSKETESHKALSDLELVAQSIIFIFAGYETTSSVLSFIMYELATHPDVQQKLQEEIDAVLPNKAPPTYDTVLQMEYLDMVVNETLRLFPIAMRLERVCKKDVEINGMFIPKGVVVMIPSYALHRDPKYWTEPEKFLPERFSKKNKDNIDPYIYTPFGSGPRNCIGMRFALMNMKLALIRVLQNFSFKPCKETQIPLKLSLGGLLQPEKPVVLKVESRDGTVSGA
# Outline: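 20 nM human CYP3A4 with 25 uM Luciferin-PPXE (at KM) in 200 mM KPO4, preincubated 10 min with compound; NADPH regeneration started a 60 min RT reaction. Luciferin detected by luminescence, normalized to 57 uM ketoconazole as full inhibition.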
# [11] = target: Cytochrome P450 3A4 (Homo sapiens) (UniProt P08684); test: qHTS Assay for Activators of Cytochrome P450 3A4 (AID 885); conditions: recombinant CYP3A4, Luciferin-PPXE luminescence, 60 min; series mostly up to 57.1 µM; further: nearly all actives have a fitted effect of over 65% in size
# Outline: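 Steps: enzyme/substrate mix dispensed; compound added, 10 min RT; NADPH regeneration solution added, 60 min RT; luciferin detection buffer stops reaction; 20 min later luminescence measured.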
# [12] = target: Cytochrome P450 2C19 (Homo sapiens) (UniProt P33261); test: qHTS Assay for Inhibitors and Substrates of Cytochrome P450 2C19 (AID 899); conditions: recombinant CYP2C19, luciferin-H EGE luminescence; series mostly up to 57.1 µM; further: potency means the concentration at half of the fitted maximal effect; nearly all actives have a fitted effect of over 60% in size
# Chain of Cytochrome P450 2C19 (Homo sapiens) (P33261 whole entry, looked up): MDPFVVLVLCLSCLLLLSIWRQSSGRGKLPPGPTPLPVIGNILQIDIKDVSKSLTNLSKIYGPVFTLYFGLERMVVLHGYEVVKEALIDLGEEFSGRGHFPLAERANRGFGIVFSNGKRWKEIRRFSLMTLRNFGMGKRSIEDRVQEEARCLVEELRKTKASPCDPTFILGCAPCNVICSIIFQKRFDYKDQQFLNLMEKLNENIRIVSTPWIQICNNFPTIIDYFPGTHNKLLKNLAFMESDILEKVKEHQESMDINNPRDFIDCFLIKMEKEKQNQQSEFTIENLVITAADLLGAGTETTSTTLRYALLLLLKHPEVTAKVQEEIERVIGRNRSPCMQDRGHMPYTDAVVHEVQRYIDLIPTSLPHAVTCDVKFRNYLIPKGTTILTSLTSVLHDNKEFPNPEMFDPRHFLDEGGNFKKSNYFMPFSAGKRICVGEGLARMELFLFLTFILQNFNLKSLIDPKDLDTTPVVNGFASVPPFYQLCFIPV
# Outline: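 5 nM human CYP2C19 with 10uM Luciferin-H EGE (at KM) in 50mM KPO4, compound preincubated 10 min at 37C, then NADPH regeneration for 60 min at 37C. Luciferin read by luminescence after detection reagent; normalized to 57uM ketoconazole as full inhibition.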
# [13] = target: DNA dC->dU-editing enzyme APOBEC-3G (Homo sapiens) (UniProt Q9HC16); test: qHTS for inhibitors of Vif-A3G interactions: Validation (AID 588379); conditions: Vif-A3G protein interaction assay; series mostly up to 46.1 µM; further: 0% is about no effect
# Chain of DNA dC->dU-editing enzyme APOBEC-3G (Homo sapiens) (Q9HC16 whole entry, looked up): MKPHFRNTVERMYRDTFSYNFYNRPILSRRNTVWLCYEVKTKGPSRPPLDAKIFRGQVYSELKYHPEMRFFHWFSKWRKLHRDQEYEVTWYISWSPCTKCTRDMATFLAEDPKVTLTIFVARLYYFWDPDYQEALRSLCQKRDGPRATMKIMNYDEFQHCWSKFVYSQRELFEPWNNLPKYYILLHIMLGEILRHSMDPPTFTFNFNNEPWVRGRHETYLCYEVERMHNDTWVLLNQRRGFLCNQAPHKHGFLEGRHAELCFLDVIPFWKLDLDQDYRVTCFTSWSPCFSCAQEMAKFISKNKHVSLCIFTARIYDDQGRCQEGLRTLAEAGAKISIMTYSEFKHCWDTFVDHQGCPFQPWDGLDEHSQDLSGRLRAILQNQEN
# Outline: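 HeLa cells stably expressing Vif and A3G-eYFP, 700 cells/well, incubated overnight at 37 deg C, then exposed to compound overnight at 37 deg C. Inhibition of Vif-mediated degradation read as increased yellow fluorescence (Ex 488/Em 500-530) by laser-scanning cytometry.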
# [14] = Primary qHTS for small molecule stabilizers of the endoplasmic reticulum resident proteome: Secreted ER Calcium Modulated Protein (SERCaMP) assay (AID 1508630); conditions: SH-SY5Y GLuc-SERCaMP (Gaussia luciferase released on ER calcium loss) secretion, thapsigargin, luminescence; series mostly up to 38.4 µM; further: on the % scale 0 is the no-effect control and ±100 the full control effect
# Outline: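 GLuc-SERCaMP-expressing SH-SY5Y cells, pretreated 16 h with compound, are challenged with thapsigargin to empty ER calcium stores; after 4 h, coelenterazine is added directly to the medium and luminescence is imaged.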
# [15] = target: Rap guanine nucleotide exchange factor 3 (Homo sapiens) (UniProt O95398); test: Confirmatory qHTS for antagonist of cAMP-regulated guanine nucleotide exchange factor 3 (EPAC1) (AID 1645880); conditions: EPAC1 Rap1B-BODIPY-GDP exchange, fluorescence; series mostly up to 115 µM;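 further: plate controls were DMSO only for no effect and full effect of the ATA control for full effect; nearly all actives have a fitted effect of over 55% in size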
# Chain of Rap guanine nucleotide exchange factor 3 (Homo sapiens) (O95398 whole entry, looked up): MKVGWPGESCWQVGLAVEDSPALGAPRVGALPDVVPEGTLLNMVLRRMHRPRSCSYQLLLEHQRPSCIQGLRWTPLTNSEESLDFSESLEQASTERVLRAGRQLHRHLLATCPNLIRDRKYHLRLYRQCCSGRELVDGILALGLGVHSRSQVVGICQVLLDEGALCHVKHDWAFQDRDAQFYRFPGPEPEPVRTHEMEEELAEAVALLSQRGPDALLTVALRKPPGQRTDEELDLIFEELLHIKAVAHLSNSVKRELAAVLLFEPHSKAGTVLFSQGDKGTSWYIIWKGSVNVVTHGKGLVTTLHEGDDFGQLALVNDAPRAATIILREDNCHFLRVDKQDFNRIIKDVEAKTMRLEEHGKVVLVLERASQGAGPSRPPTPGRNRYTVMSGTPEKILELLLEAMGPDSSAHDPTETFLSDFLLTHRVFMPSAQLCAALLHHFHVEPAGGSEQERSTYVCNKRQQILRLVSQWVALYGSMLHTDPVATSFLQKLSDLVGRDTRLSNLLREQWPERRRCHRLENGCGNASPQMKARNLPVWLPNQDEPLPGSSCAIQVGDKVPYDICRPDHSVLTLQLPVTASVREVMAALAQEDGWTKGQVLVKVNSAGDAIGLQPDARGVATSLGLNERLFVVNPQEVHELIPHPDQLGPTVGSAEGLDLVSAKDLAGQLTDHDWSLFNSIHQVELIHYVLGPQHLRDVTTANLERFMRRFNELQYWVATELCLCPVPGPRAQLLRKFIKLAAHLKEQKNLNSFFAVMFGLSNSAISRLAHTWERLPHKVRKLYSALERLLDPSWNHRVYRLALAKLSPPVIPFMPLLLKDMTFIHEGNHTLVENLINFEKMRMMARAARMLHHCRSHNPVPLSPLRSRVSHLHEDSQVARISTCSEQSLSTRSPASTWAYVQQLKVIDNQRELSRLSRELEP
# Outline: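 Nucleotide exchange uses 100 nM EPAC1, 250 nM RAP1B-BODIPY-GDP and 50 uM GDP, with compounds in a concentration-titration series. After 5 min at room temperature, fluorescence (480 nm ex/540 nm em) is read every 5 min for 30 min. Data are normalized to control ATA and DMSO.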
# [16] = target: Rap guanine nucleotide exchange factor 3 (Homo sapiens) (UniProt O95398); test: Confirmatory qHTS for agonist of cAMP-regulated guanine nucleotide exchange factor 3 (EPAC1) (AID 1645881); conditions: EPAC1 Rap1B BODIPY-GDP exchange fluorescence, 100% = cAMP control response; series mostly up to 154 µM;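 further: EPAC1 catalysed release of BODIPY-GDP from Rap1B seen as fluorescence loss; nearly all actives have a fitted effect of over 75% in size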
# [17] = target: Rap guanine nucleotide exchange factor 4 (Homo sapiens) (UniProt Q8WZA2); test: Confirmatory qHTS for agonist of cAMP-regulated guanine nucleotide exchange factor 4 (EPAC2) (AID 1645884); conditions: EPAC2 GEF activity, Rap1B-BODIPY-GDP fluorescence, percent relative to cAMP agonist control; series mostly up to 154 µM;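 further: nucleotide exchange releases bodipy-GDP from Rap1 and this lowers its fluorescence; on the % scale 0 is the no-effect control and ±100 the full control effect; nearly all actives have a fitted effect of over 65% in size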
# [18] = NCATS anti-infectives library activity on HEK293 viability as a counter-qHTS vs the C. elegans viability qHTS (AID 1745854); conditions: HEK293 viability counter-screen; series mostly up to 41.8 µM
# Outline: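 Cytotoxicity in human HEK293 cells is measured by ATP-dependent CellTiter-Glo luminescence following a 24 hr incubation with titrated library compounds at 37C. Top final concentration is 41.7 uM.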
# [19] = qHTS Assay for Lipid Storage Modulators (AID 1519; calls by dose curve); conditions: Drosophila S3 cells, BODIPY lipid droplet/cell ratio, laser cytometry, cells loaded with oleic acid
# Outline: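 Cells seeded at 5,000 per well were treated with compounds over a concentration series and loaded with oleic acid (400 uM, as added). Lipid droplet fluorescence (488 nm excitation, 500-530 nm channel) was read by laser-scanning cytometry and normalized to 20 uM Triacsin C.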
smiles,measurement,setting,value
COc1cc(CNC(=O)CCCC/C=C\C(C)C)ccc1O,"activity change, negative = inhibition",[1],7.68% (inactive)
same,Potency,[2],1.58 µM (active) and 2 µM (active) and 3.16 µM (active)
same,"activity change, negative = inhibition",[3],-1.65% (inactive)
same,"activity, negative = inhibition",[4],-15.5% (inactive)
same,Potency,[5],> 20.6 µM (inactive) and > 46 µM (inactive)
same,Potency,[6],> 20.6 µM (inactive) and > 46 µM (inactive)
same,Potency,[7],inactive
same,Potency,[8],inactive
same,Potency,[9],2 µM (active) and 1.26 µM (active)
same,Potency,[10],3.98 µM (active)
same,Potency,[11],inactive
same,Potency,[12],7.94 µM (active) and 6.31 µM (active)
same,Potency,[13],inactive
same,Potency,[14],inactive
same,Potency,[15],inactive
same,outcome,[16],inactive
same,outcome,[17],inactive
same,outcome,[18],inactive
CCCCCCCCCCCCC/C=C\[C@@H](O)[C@H](CO)NC(C)=O,Potency,[2],20 µM (active)
same,Potency,[5],> 46 µM (inactive)
same,Potency,[6],> 46 µM (inactive)
same,Potency,[7],inactive
same,Potency,[8],inactive
same,Potency,[9],3.16 µM (active)
same,"activity change, negative = inhibition",[19]; at 57.5 µM (top of the series),-6.83% (inactive)
same,max response,[19]; measured here: cell count channel max response,9.95%
same,max response,[19]; measured here: lipid channel max response,-0.444%
same,Potency,[13],inactive
same,Potency,[14],inactive

# — PubChem BioAssay (NCATS)
